This is part of a sample that, as a whole, favours compounds with a hit. Of some 83,000 tested, about 20% had one in any assay.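 Single-concentration screen, 48 h exposure, 96-well plates. Endpoint: percent growth. Below 10 = active.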 Unmarked numbers belong to inactive results. Calls of active or inactive are those of the source.
What follows are compounds tested on HL-60(TB) leukemia (assay: NCI-60 one-dose screen, 48 h (100 = growth as untreated, 0 = no growth, -100 = all killed)). Conditions: 10 µM unless noted.

SMILES	growth
OCC1OC(n2cnc3c(NCc4ccco4)ncnc32)C(O)C1O (stereo not given)	-26.3% (active)
CCOC(=O)CSSCC(=O)OCC	108%
COc1ccc(-c2nc3c(c(=O)n2C(C)=O)C(c2ccc(Cl)cc2)c2sc4c(Cl)cccc4c2O3)cc1 (stereo not given)	-14% (active)
COc1ccc(/C=C/c2ccc3ccccc3n2)c(OC)c1	40.7%
CS(=O)(=O)c1ccc(-c2cc3c(oc2=O)-c2ccccc2OC3O)cc1 (stereo not given)	93.5%
FC(F)(F)c1nn[nH]n1	102%
CCN1CCN(c2nc(C)cc(N(CCNc3ccnc4cc(Cl)ccc34)Cc3ccc4c(c3)OCO4)n2)CC1	-57.7% (active)
COc1ccc(/C=N\N2CCOCC2)cc1OC1CCCC1	104%
Nc1nc(N)c2c(ccc3nccc32)[nH]1	16.5%
CCOC(=O)c1ccc2c(c1)nc(-c1ccc(OCc3ccccc3)c(OC)c1)n2-c1cc(C(C)(C)C)[nH]n1	81.6%
COc1ccc(N/N=C/c2ccc3c(c2)Sc2ccccc2N3C)cc1	57.3%
COc1cc(-c2nc3sc(C)cn3c2/C=C2\C(=O)Nc3ccccc32)c(Br)c(OC)c1OC	-7.35% (active)
CCCCN1CCCC[C@@H]1C(=O)N[C@H](C(=O)N(C)[C@H](CCc1nc(C(=O)N[C@@H](Cc2ccccc2)C[C@H](C)C(=O)OC)cs1)C(C)C)C(C)C	5.08% (active)
CC1=NNC(=O)C1CCC(=O)N/N=C(\C)c1ccc2ccccc2c1 (stereo not given)	86.4%
N=c1ccccn1CCO	120%

From PubChem BioAssay (NCI)
